Reference: the supplement of paper PMC9844399
Where a name gives a salt, the structure may show the parent alone.

Tested on: HeLa
Experiment: nuclear count per well, robust Z-score vs DMSO; higher = more cells (less toxicity)
Settings: 10 µM; 6 h
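Further: Hoechst-stained nuclei counted by automated confocal imaging of four fields per well in 384-well plates, with the robust Z-score based on the per-plate DMSO median and robust SD.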

Row | SMILES | nuclear count per well
1 | C[C@H]1C(=O)O[C@@H]2CCN3CC=C(COC(=O)[C@](C)(O)[C@]1(C)O)[C@H]23 [Monocrotaline] | 1.08
2 | COc1cccc2c1cc([N+](=O)[O-])c1c(C(=O)O)cc3c(c12)OCO3 [Aristolochic acid] | 0.192
3 | CN1C[C@H](C(=O)N[C@]2(C)O[C@@]3(O)[C@@H]4CCCN4C(=O)[C@H](Cc4ccccc4)N3C2=O)C[C@@H]2c3cccc4[nH]cc(c34)C[C@H]21 [Dihydroergotamine Mesylate] | 0.685
4 | CCCCC/C=C\C/C=C\C/C=C\C/C=C\CCCC(=O)NCc1ccc(O)c(OC)c1 [Arvanil] | 0.154
5 | O=C(Nc1ccccc1)N(Cc1ccc(Cl)cc1)C1CCCC1 [Pencycuron] | 1.54
6 | CC(C)N(CCC(C(N)=O)(c1ccccc1)c1ccccn1)C(C)C (centres undefined) [Disopyramide] | 0.233
7 | O=C1Nc2ccc(Cl)cc2C(c2ccccc2)=NC1O (centres undefined) [Oxazepam] | -1.19
8 | CC(=O)C1=C(O)[C@@H]2[C@H]3c4c[nH]c5cccc(c45)C[C@H]3C(C)(C)N2C1=O [Cyclopiazonic acid] | -0.298
9 | O=P1(N(CCCl)CCCl)NCCCO1 (centres undefined) [Cyclophosphamide] | 0.528
10 | O[C@H]1[C@H](O)[C@@H](O)CN2CC[C@H](O)[C@H]12 [Castanospermine] | -0.541
11 | CC(C)[C@@H]1NC(=O)[C@H](C)OC(=O)[C@@H](C(C)C)NC(=O)[C@@H](C(C)C)OC(=O)[C@H](C(C)C)NC(=O)[C@H](C)OC(=O)[C@@H](C(C)C)NC(=O)[C@@H](C(C)C)OC(=O)[C@H](C(C)C)NC(=O)[C@H](C)OC(=O)[C@@H](C(C)C)NC(=O)[C@@H](C(C)C)OC1=O [Valinomycin] | -0.196
12 | c1ccc2c(c1)[I+]c1ccccc1-2 [Diphenyleneiodonium] | -2.32
13 | CC(C)n1cc2c3c(cccc31)C1C[C@@H](C(=O)N[C@H]3CCC[C@H]3O)CN(C)[C@@H]1C2 (some centres undefined) | 0.107
14 | CO/C1=C\C(C)=C\[C@@H](C)[C@@H](O)[C@@H](C)C/C(C)=C/C=C/[C@H](OC)[C@@H]([C@@H](C)[C@@H](O)[C@H](C)[C@@]2(O)C[C@@H](O)[C@H](C)[C@@H](C(C)C)O2)OC1=O [Bafilomycin A1] | 0.012
15 | COC(=O)[C@@H](N)CCCNC(=N)N[N+](=O)[O-] | 0.607
16 | O=C(NCCN1CCC2(CC1)C(=O)NCN2c1cccc(F)c1)c1ccc2ccccc2c1 | -1.14
17 | COC[C@H]1OC(=O)c2coc3c2[C@@]1(C)C1=C(C3=O)[C@@H]2CCC(=O)[C@@]2(C)C[C@H]1OC(C)=O [Wortmannin] | -2.5
18 | CCCCCCCCCCCCCC(=O)O[C@@H]1[C@@H](C)[C@@]2(O)[C@@H](C=C(CO)C[C@]3(O)C(=O)C(C)=C[C@@H]23)[C@@H]2C(C)(C)[C@]12OC(C)=O [Phorbol 12-myristate 13-acetate] | -0.439
19 | C=C(C)[C@H]1O[C@H]2CC[C@@]3(C)[C@@](O)(CC[C@H]4[C@@H]5OC(C)(C)[C@H]6C[C@@H]7C(=C)Cc8c(Cl)cc9[nH]c(c5c9c8[C@@]76O)[C@@]43C)[C@@]23O[C@H]3[C@H]1O [Penitrem A] | -0.308
20 | O=C1CC[C@@]2(O)[C@H]3Cc4ccc(O)c5c4[C@@]2(CCN3CC2CC2)[C@H]1O5 | -0.142
21 | CN1C(=O)C(O)N=C(c2ccccc2)c2cc(Cl)ccc21 (centres undefined) [Temazepam] | 0.222
22 | O=C1CSC(c2ccccc2Cl)c2cc(Cl)ccc2N1 (centres undefined) | 0.0531
23 | COC(=O)Nc1nc2ccccc2[nH]1 [Carbendazim] | -1.49
24 | C[C@H](CCC(=O)O)C[C@H](C)C[C@H](C)C(=O)/C=C(\O)[C@H](C)C[C@H](C)C/C=C/[C@@H](C)[C@@H](O)[C@@H](C)[C@@H](O)C[C@@H]1CC[C@@](C)([C@H]2CC[C@@](C)([C@@H](C)O)O2)O1 | -0.338
25 | COc1ccc(C(CN(C)C)C2(O)CCCCC2)cc1 (centres undefined) | 0.428
26 | N#C/C(=C\c1ccc(O)c(O)c1)C(N)=S [AG213 (Tyrphostin 47)] | 1.06
27 | C[C@@H](CN1CCC(n2c(=O)[nH]c3cc(Br)ccc32)CC1)NC(=O)[C@@H]1C[C@H]1c1ccccc1 | -0.101
28 | CCCCCCC(=O)O[C@H]1CC[C@H]2[C@@H]3CCC4=CC(=O)CC[C@]4(C)[C@H]3CC[C@]12C [Testosterone Enanthate] | -0.174
29 | COC(=O)[C@@]1(O)C[C@H]2O[C@]1(C)n1c3ccccc3c3c4c(c5c6ccccc6n2c5c31)C(=O)NC4 | -1.8
